# ChEMBL document CHEMBL3988442, “University of Dundee, Small-Polar-MMV Screening Library” (2021)
# Out of some 48,000 compounds screened, about 13,000 (27%) showed an effect of 50% or more. The list shows a part of the results.
# System: Wolbachia pipientis
# Test: Anti-Wolbachia Cell-Based Screen
# Format: functional
# Design: scale not given: in the data most compounds retested in dose-response had high values
# Details: 5 µM
row,Structure (SMILES),Percent Effect [%]
1,Cc1ccc(NC2CCN(C(=O)Cc3csc(C)n3)CC2)nn1,1.97
2,O=S1(=O)CCC(N2CCN(c3cc(C(F)(F)F)ccn3)CC2)C1 (stereo not given),0.5225
3,CN1CCc2c(NC(=O)NCc3ccccc3Cl)cccc21,-4.639
4,CN(CC(=O)NC1CC1)S(=O)(=O)c1ccc(F)cc1Cl,-5.607
5,CCNc1ncc(C(=O)N[C@H](C(N)=O)c2ccccc2)cn1,7.272
6,COCCCS(=O)(=O)N1CCN(c2cccc(O)c2)CC1,-6.016
7,Clc1ccccc1Cn1cc(CNC2CCc3ncnn3C2)cn1 (stereo not given),121.3
8,COC(=O)c1cc2c(OC)c(C)c(OC)cc2[nH]1,95.02
9,CCNC(=O)N1CCN(Cc2nc3ccccc3[nH]2)[C@@H]2CS(=O)(=O)C[C@@H]21,3.535
10,Cc1nn(C)c(Cl)c1C1CCCN1C(=O)c1ccc(O)nc1 (stereo not given),94.29
11,Cn1cnc2c1C(COCC1CCOCC1)CN(C(=O)C1CC=CC1)C2.O=C(O)C(F)(F)F (stereo not given),-7.237
12,CC(O)CN1CCN(Cc2coc(-c3ccccc3Cl)n2)CC1 (stereo not given),6.495
13,O=C(NCCCO)Nc1cccc(I)c1,5.16
14,Cc1nccc(C2CCCN(C(=O)c3cncnc3)C2)n1 (stereo not given),134.6
15,CC(C)c1cc(COCCCC(=O)O)no1,94.89
16,CCN(C(c1cccnc1)c1cc(C)cc(C)c1)S(C)(=O)=O (stereo not given),1.72
17,Cc1cccc(N2CC3(CCN(S(=O)(=O)C4CC4)C3)C2)n1.O=C(O)C(F)(F)F,2.181
18,Cn1ccc(CN2CCC(OCc3ccccc3)CC2)cc1=O,85.88
19,Cc1cc(CN2CCCn3nc(CCC(=O)O)cc3C2)ccc1F,-13.15
20,Cc1nc(C)n(CC2CCCN2CCCOc2ccc(F)cc2)n1 (stereo not given),2.053
21,Cc1cccc(-n2cc(C(=O)N3CCn4c(C)nnc4C3)nn2)c1,7.104
22,CSc1nc2cc(C)n(CC(=O)NC(C)C)c2c(=O)n1CC(C)C,0.5328
23,CC(=O)N1CCCN(CCCc2ccccc2)CC1,-14.81
24,Cc1cc(=O)[nH]c(NCCNC(=O)C(c2ccc(F)cc2)N(C)C)n1 (stereo not given),1.725
25,Cc1ccc(CN2CC[C@H]3[C@H](CO[C@H]3CN(C)C)C2)o1.O=C(O)C(F)(F)F.O=C(O)C(F)(F)F,-5.785

row,Structure (SMILES),Percent Effect [%]
1,CC(C)Nc1ncnc2c1CCN(Cc1ccoc1)CC2,96.99
2,Cn1ccc(C2CCCCN2C(=O)c2cccc(-n3cccn3)c2)n1 (stereo not given),-0.8494
3,Cc1cc(C)n2nc(CC(=O)N[C@H]3C[C@H]4CN(C)CCN4C3)nc2n1,-5.28
4,COc1ccc(Cl)cc1CNC(=O)CN1CCC2(CCOC2)C1 (stereo not given),5.478
5,COc1c(CNCc2ccc(CN(C)C)cc2)c(C(C)C)nn1C,-2.323
6,Cc1noc(C)c1CN1CCc2ncc(CN3CCCC3)n2CC1.O=C(O)C(F)(F)F.O=C(O)C(F)(F)F,-7.49
7,CCOC(=O)c1c(NC(=O)CN2CCN(C(C)=O)CC2)sc(C)c1C,112.4
8,Cc1ncnc2c1CCN(C(=O)c1cccnc1)CC2,-9.06
9,Cc1nc(C)n(CC2CCCCN2CC(=O)Nc2ccncc2)n1 (stereo not given),-2.552
10,COc1ncccc1NC(=O)N(C1CC1)C(C)C(C)C (stereo not given),116
11,Cn1cc(C(C)(O)CNc2ccc(C(F)(F)F)cn2)cn1 (stereo not given),-6.245
12,CCN1CCCC(O)(CNCc2ccc3c(c2)OCO3)C1 (stereo not given),-9.558
13,OC(CN(Cc1ccccc1)Cc1cscn1)c1ccco1 (stereo not given),18.92
14,CN(Cc1cccnc1)CC1CCOc2ccccc2C1 (stereo not given),1.385
15,CC(C)(C)C(=O)N1CCC2(CC1)CC(Oc1ccccc1)CO2 (stereo not given),-1.342
16,CN(C)Cc1ccc(C2CCCCN2C(=O)c2cc(=O)[nH]c(=O)[nH]2)cc1 (stereo not given),-0.1381
17,Cc1nnc2n1CCN(CC(=O)Nc1cc(C(C)C)no1)C2,1.962
18,CN(C)C(=O)C1(CCCc2ccccn2)CCN1Cc1nccn1C (stereo not given),105.4
19,Cc1cc(CN(C)Cc2cc3c(cc2OC(F)F)OCO3)on1,-6.74
20,O=C(CN1CCC(c2ccnn2CCO)CC1)NCc1cccs1,-0.7289
21,O=C(CCc1ccccc1)N1CCn2cc(Cn3cncn3)nc2C1,-11.69
22,COCCOCC(=O)Nc1cc(C)ccc1F,111.1
23,Cc1cc(Nc2ccccn2)nc(C2CCCN(CCO)C2)n1.O=CO (stereo not given),136
24,CCOCc1nn(C)c2c1CN(Cc1cccs1)CC2.O=C(O)C(F)(F)F,87.87
25,O=C(CCCn1cncn1)N1CCC2(CCCN(C3CCCC3)C2=O)C1 (stereo not given),-21.81
